Reference: the supplement of paper PMC4166925
± gives the standard deviation of the averaged measurements. Whole data set: some 33,000 sequences, median “E-score (dimensionless, -0.5 to 0.5)” near -0.049, cut for the highest 2% near 0.37. For the sample, the highest values were picked, then their nearest neighbours and some sequences at random.

These sequences were tested on T1, PmTbr T-box DNA-binding domain (GST fusion) (assay: PBM E-score of 8-mer (E-score (dimensionless, -0.5 to 0.5)); Tbr is Tbrain of the sea star Patiria miniata (Pm) or the sea urchin Strongylocentrotus purpuratus (Sp); higher = stronger binding preference). Conditions: the construct has about 5 more residues each side.
T1 sequence: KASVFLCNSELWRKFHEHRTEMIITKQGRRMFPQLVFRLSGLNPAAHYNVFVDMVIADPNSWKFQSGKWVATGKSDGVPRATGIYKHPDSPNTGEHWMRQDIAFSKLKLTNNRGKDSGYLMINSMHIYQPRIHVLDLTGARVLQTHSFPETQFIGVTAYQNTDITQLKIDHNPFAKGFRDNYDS
Description: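 Universal protein-binding microarray (Agilent AMADID 016060, 60-bp probes with a 35-bp variable region) incubated with 200 nM GST-fused Patiria miniata Tbr T-box DNA-binding domain (residues 272-466) in PBS pH 7.5. Scored for every ungapped 8-mer (given with its reverse complement) by the Universal PBM Analysis Suite as E-score (modified Wilcoxon-Mann-Whitney enrichment, range -0.5 to 0.5; >0.45 counts as bound) and Z-score of median probe intensity. Two replicate arrays (datasets 1 and 2).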
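Further: 200 nM protein in PBS on universal arrays averaged over duplicate arrays.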

| Sequence | PBM E-score of 8-mer |
| --- | --- |
| AACCTCGA | 0.0311 ± 0.022 |
| CGGTGTCA | 0.4 ± 0.012 |
| ACGTGTGC | 0.174 ± 0.035 |
| ATCAGTGG | -0.0659 ± 0.059 |
| GAGTCTAC | -0.282 ± 0.068 |
| CTCCTTGC | -0.127 ± 0.067 |
| ATCACAGC | 0.211 ± 0.024 |
| AGAGTGTG | 0.34 ± 0.01 |
| GTAGTGCA | -0.21 ± 0.062 |
| ATACTTGG | -0.174 ± 0.046 |
| AGCGAAAA | 0.0819 ± 0.093 |
| TCACCACA | 0.204 ± 0.054 |
| GATCGCGC | 0.289 ± 0.018 |
| ACACTTAG | 0.416 ± 0.0068 |
| CGGTGATA | 0.187 ± 0.0068 |
| CACCTCAC | 0.4504 ± 0.0025 |
| CGGTTTGA | -0.1932 ± 0.0019 |
| CGACACCC | 0.439 ± 0.022 |
| GGGTTCGA | -0.0834 ± 0.013 |
| AGTCGATA | 0.147 ± 0.016 |
| CAGTTCAC | 0.226 ± 0.023 |
| ATAGGTGG | 0.26 ± 0.051 |

| Sequence | PBM E-score of 8-mer |
| --- | --- |
| ATTCGCGC | 0.39 ± 0.021 |
| CTCACCTC | 0.449 ± 0.009 |
| ACGAGAAC | 0.0117 ± 0.058 |
| AAACTTGC | 0.122 ± 0.029 |
| GGAGGCTA | -0.209 ± 0.016 |
| AACCTACC | -0.0696 ± 0.071 |
| AGTGCGAT | 0.427 ± 0.0052 |
| CAGTGGAG | -0.068 ± 0.012 |
| ATCGCAGG | 0.0806 ± 0.064 |
| AGATGCCA | -0.00611 ± 0.051 |
| ATCCAGCA | -0.175 ± 0.032 |
| ATCACCCC | 0.289 ± 0.028 |
| ACCGACAA | -0.0367 ± 0.05 |
| AGGCGCGC | 0.152 ± 0.021 |
| ATATGGCC | -0.235 ± 0.066 |
| AGTGGCAC | 0.334 ± 0.008 |
| CTTAACCC | -0.0938 ± 0.018 |
| ATGTTAGA | -0.236 ± 0.027 |
| ATGACACC | 0.463 ± 0.0098 |
| AACCTTCA | -0.149 ± 0.083 |
| CTTAGCAC | 0.4 ± 0.0047 |
| ACCGCAGA | -0.332 ± 0.019 |

| Sequence | PBM E-score of 8-mer |
| --- | --- |
| AGTGCTAT | 0.27 ± 0.0047 |
| AGCACCTC | 0.4279 ± 0.0012 |
| CGCACTCA | 0.161 ± 0.074 |
| CCTAAGAC | -0.178 ± 0.094 |
| ACGTTCAC | 0.227 ± 0.06 |
| ACAATGTC | -0.048 ± 0.0089 |
| AGCAACAC | 0.383 ± 0.0078 |
| GTCGCGAC | 0.385 ± 0.0054 |
| GCTCCACA | -0.0189 ± 0.02 |
| TACACTCA | -0.0251 ± 0.036 |
| GATGTGAC | 0.308 ± 0.017 |
| AGACACCT | 0.4559 ± 0.0013 |
| AGGGGAGG | -0.223 ± 0.07 |
| ATCACCAT | 0.155 ± 0.014 |
| GGGTGCTA | 0.4326 ± 0.0028 |
| ATAGCACA | 0.174 ± 0.035 |
| AGACCTAT | -0.2143 ± 0.00038 |
| ATCACCCG | 0.194 ± 0.02 |
| AATGTGTA | 0.226 ± 0.029 |
| CTAGCAAG | 0.0488 ± 0.014 |
| ATGTGAGA | 0.429 ± 0.0081 |
| CGAATGGC | 0.0367 ± 0.0062 |

| Sequence | PBM E-score of 8-mer |
| --- | --- |
| ATTAACAC | 0.449 ± 0.0075 |
| CCGTGTTA | 0.24 ± 0.041 |
| CTTCCACA | 0.151 ± 0.069 |
| AAGATGGA | -0.228 ± 0.058 |
| CGAGGTGA | 0.4396 ± 0.0012 |
| CCTAAGTC | -0.0839 ± 0.0091 |
| AGGGCAAG | -0.2 ± 0.018 |
| GAAGGTGA | 0.406 ± 0.011 |
| TCGGACAA | -0.0104 ± 0.018 |
| GGTCGACC | -0.253 ± 0.033 |
| ACGCTAAC | 0.257 ± 0.056 |
| CAATGGAC | -0.0519 ± 0.011 |
| CGGGTGTC | 0.4001 ± 0.002 |
| GCGACACA | 0.302 ± 0.022 |
| GTAGAGCA | -0.196 ± 0.024 |
| ATGAGGTC | -0.00428 ± 0.033 |
| CACCCCCG | 0.216 ± 0.014 |
| GGGCACCA | -0.125 ± 0.059 |
| CACAGCGA | 0.0526 ± 0.053 |
| GTAGGAAA | -0.0915 ± 0.041 |
